An excerpt weighted towards active compounds, which were near 7.3% of everything screened.
Rab9 promoter act = qHTS Assay for Rab9 Promoter Activators. Huh7 Rab9 promoter-luciferase reporter, luminescence, 24 h. Potency, µM (doses to about 9.22 µM), for the others: at the top dose activation, negative = inhibition, actives largely listed as activators. actives 2.8% (n = 320,000); note: % of control where 0% means no effect; nearly all actives have a fitted effect of over 60% in size
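Rab9 promoter-driven luciferase in stably transfected Huh7 cells; 1500 cells/well rested 2 h, exposed to compound in DMSO for 24 h at 37 °C, 5% CO2. Luminescence read 10 min after adding luciferase reagent at ambient temperature.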
Luc counter = Counterscreen for Luciferase (Kinase-Glo TM) Inhibition. actives 0.28% (n = 200,000). Kinase-Glo luciferase, ATP luminescence, 8 min. Luciferin 4-monooxygenase (Photuris pensylvanica), Q27757. Potency, µM (series often up to 38.3 µM), for the others: top-dose activity change, negative = inhibition, actives largely listed as inhibitors; note: % is set by controls: 0 for no effect and ±100 for the full control effect; nearly all actives have a fitted effect of over 60% in size
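Compounds were added to a substrate mix at pH 7.2 (50 mM imidazole, 10 uM ATP, within the enzyme's linear range), followed by Kinase-Glo detection reagent; luminescence was measured after 8 minutes at ambient temperature.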
ELG1 genotoxic = qHTS screen for small molecules that induce genotoxicity in human embryonic kidney (HEK293T) cells expressing luciferase-tagged ELG1; Potency, µM (top dose mostly 46 µM), without a hit: at the highest dose activity change, positive = activation, actives largely listed as activators; AID 504466, 2011; HEK293T ELG1-luciferase reporter, luminescence, 16 h; actives 1.3% (n = 330,000); note: % of control where 0% means no effect; nearly all actives have a fitted effect of over 60% in size
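Reporter readout depends on ELG1 protein level, which increases with genetic stress. After 16 hr compound exposure at 37 °C, luciferase activity was quantified using ONE-Glo.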
FLuc modulator = qHTS profiling assay for firefly luciferase inhibitor/activator using purifed enzyme and Km concentrations of substrates (counterscreen for miR-21 project); Potency, µM (titrated, usually from 57.5 µM), without a hit: at the top dose activity change, negative = inhibition, actives largely listed as inhibitors; Luciferin 4-monooxygenase (Photinus pyralis), P08659; actives 6.9% (n = 360,000); purified FLuc, Km substrates, luminescence inhibition;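 note: plate controls were vehicle for no effect and reference inhibitor for full effect; nearly all actives have a fitted effect of over 55% in size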
Target sequence (P08659 whole entry, looked up): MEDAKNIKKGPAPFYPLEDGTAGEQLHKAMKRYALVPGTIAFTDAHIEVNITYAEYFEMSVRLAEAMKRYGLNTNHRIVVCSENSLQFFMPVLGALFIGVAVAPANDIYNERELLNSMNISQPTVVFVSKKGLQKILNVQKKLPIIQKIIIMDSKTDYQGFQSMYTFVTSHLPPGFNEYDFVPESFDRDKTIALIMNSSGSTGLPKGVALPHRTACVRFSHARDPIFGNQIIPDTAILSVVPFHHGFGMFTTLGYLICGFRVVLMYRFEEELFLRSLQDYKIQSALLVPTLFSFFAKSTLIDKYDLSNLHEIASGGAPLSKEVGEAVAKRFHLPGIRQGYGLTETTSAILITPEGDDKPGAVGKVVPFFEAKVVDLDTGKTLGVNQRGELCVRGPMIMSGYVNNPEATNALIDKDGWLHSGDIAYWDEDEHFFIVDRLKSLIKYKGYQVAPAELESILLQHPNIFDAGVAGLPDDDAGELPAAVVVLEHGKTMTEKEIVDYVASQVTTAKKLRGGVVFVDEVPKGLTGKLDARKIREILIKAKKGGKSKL
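Purified P. pyralis luciferase (10nM final) with 10uM D-luciferin and 10uM ATP (Km levels) in 50mM Tris acetate pH 7.5, 10mM Mg acetate, 0.01% Tween-20, 0.05% BSA; qHTS 6-point titration, ~60 µM downward; luminescence read.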
NPC1 prom act = qHTS Assay for NPC1 Promoter Activators; Huh7 NPC1 promoter luciferase reporter, 24 h; AID 485313, 2010; Potency, µM (top dose mostly 9.22 µM), for inactives: at the top dose activation, most hits filed as activators; actives 2.4% (n = 320,000); note: % of control where 0% means no effect; nearly all actives have a fitted effect of over 60% in size
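Stable NPC1-promoter luciferase Huh7 line; cpd (DMSO) 24 h, 37 °C, 5% CO2; Amplite luciferase reagent 10 min RT; luminescence readout. qHTS format.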
SMN2 splice enh = qHTS Assay for Enhancers of SMN2 Splice Variant Expression; HEK293 SMN2-luciferase splicing reporter, luminescence, 30-36 h; Potency, µM (doses to about 46.1 µM), inactives show top-dose activity change, positive = activation, usual class: activators; actives 2.8% (n = 210,000); AID 1458, 2008; note: % of control where 0% means no effect; nearly all actives have a fitted effect of over 55% in size
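HEK293 cells carry an SMN2 […]–luciferase reporter in which exon 7 inclusion puts luciferase in frame. Cells were plated 10-12 h before compound addition, then incubated 30-36 h at 37C. ONE-Glo luminescence was read; sodium butyrate at 4.5 mM final served as control.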
Starred values were filed as active, the others as inactive; ? = inconclusive; / = not tested or not shown; [ ] = remark or other dose. Calls come from the whole dose curve; as a rule, active = well fitted curve in the direction sought with a large enough effect; inconclusive = small, poorly fitted or top-dose-only effect, or another doubt; inactive = no such curve, though single readings can be large; an effect the other way counts as inactive or inconclusive. Potency is the fitted concentration of half-maximal effect.

SMILES	Rab9 promoter act	Luc counter	ELG1 genotoxic	FLuc modulator	NPC1 prom act	SMN2 splice enh
CCCN=C(C)C1=C(O)c2ccccc2C1=O	?	-1%	?	21µM*	?	13µM*
CNc1c([N+](=O)[O-])cnn1-c1ccc(Cl)cc1Cl	5%	-1%	0%	-2%	-2%	9%
O=C(NCCc1ccccc1)c1cc(Sc2cccc(Cl)c2)nc2ccccc12	/	/	/	2%	/	/
O=C(NN1C(=O)/C(=C/c2cc([N+](=O)[O-])ccc2O)SC1=S)c1ccccc1O	8%	/	11%	?	-1%	/
COc1cc2c(c(OC)c1)C(c1cccc(F)c1F)CC(=O)N2 (stereo unspecified)	/	/	/	-3%	/	1%
COC(=O)c1ccc2c(=O)n(CCCCCC(=O)N3CCN(c4cc(Cl)ccc4C)CC3)c(=O)[nH]c2c1	/	/	/	-11%	/	/
COc1ccc2c(c1)CC/C(=C/c1ccco1)C2=O	3.5µM*	-21%	?	0.67µM*	2.2µM*	18µM*
Cc1cc(C(=O)COC(=O)c2csc3c2CCCC3)c(C)n1C	10%	-1%	12%	12µM*	15%	-20%
Cc1[nH]c2ccccc2c1/C=N/Nc1ccccn1	14%	-2%	0%	24µM*	-7%	2%
CCN(CC)C(=O)c1cc(-c2ccccc2OC)on1	?	-9%	?	17µM*	?	12%
COc1ccc(/C=N/NC(=O)c2nn(-c3ccc(Cl)cc3)c(=O)c3c(N)scc23)cc1	0%	-4%	6%	?	1%	-2%
O=C(Nc1ccc(Cl)c(-c2nc3ccccc3[nH]2)c1)c1ccc2c(c1)OCO2	0%	0%	-3%	12µM*	8%	6%
CC(C)(C)c1cc(C(=O)/C=C/c2ccc(C(=O)O)cc2)cc(C(C)(C)C)c1	/	-4%	/	/	/	-88%
COc1cccc(/C=C2\SC(=S)N(c3cccnc3)C2=O)c1OC	-4%	0%	0%	2.4µM*	-1%	10%
CC(=O)c1cccc(NC(=O)c2nc3ccccc3nc2N2CCCCC2)c1	/	/	/	-10%	/	/
COc1cccc(/C=N/NC(=O)CNC(=O)c2ccc3c(c2)OCCO3)c1O	-6%	-2%	2%	-16%	-3%	-15%
Clc1ccccc1/C=C/c1nc(-c2ccccn2)no1	?	/	?	0.11µM*	0.22µM*	/
C#CCSc1ncc(-c2ccccc2)cn1	?	-4%	12%	?	19%	3%
COc1ccccc1-c1cc(C(=O)NCc2ccco2)no1	0%	0%	9%	15µM*	14%	1%
C/C=C\C(=O)Nc1cccc(C2=NOC3(C2)C[C@@H](C(N)=O)N(C(=O)c2ccccc2)C3)c1 (stereo partly specified)	-11%	/	0%	4%	-2%	/
Cc1ccc(Cl)cc1-n1ncc2c(N3CCCCCC3)ncnc21	/	/	/	-13%	/	/
COc1ccc(/C=N/NC(=O)c2nc(-c3ccccc3)n(-c3ccccc3)n2)cc1OC	7%	1%	0%	17µM*	-8%	-2%
CC(C)CC(=O)Nc1nnc(-c2ccco2)s1	2.5µM*	18%	16µM*	?	?	26%
Cc1cccc(NC(=O)C2CCN(S(=O)(=O)c3ccc4c(c3)CCCN4C(=O)C3CCC3)CC2)c1	/	/	/	-7%	/	/
Cc1ccc(/C=C/C(=O)Nc2ccc(Oc3ccccc3)cc2)o1	1%	0%	9%	6µM*	-5%	-47%
SMILES	Rab9 promoter act	Luc counter	ELG1 genotoxic	FLuc modulator	NPC1 prom act	SMN2 splice enh
CC1=NN(C(N)=S)C(=O)C1N=Nc1ccc(S(N)(=O)=O)cc1 (stereo unspecified)	-3%	/	-2%	19µM*	6%	/
CCN(CCO)C[C@H]1CCC[C@H]2CCCC[C@@H]21	/	-1%[7.66 µM]	/	/	/	-7%[9.22 µM]
Cc1nn2c(COc3ccc(NC(=O)C(C)C)cc3)nnc2c2ccccc12	1%	-1%	?	-11%	-2%	-23%
CCOC(=O)c1ccc(NC(=O)CC(C)n2nc(C)cc2C)cc1 (stereo unspecified)	/	/	/	-2%	/	/
OC(Cc1ccccc1)(Cc1ccccc1)c1ccccc1	/	-6%[7.66 µM]	/	/	/	-7%[9.22 µM]
Cc1ccc(C(=O)CSc2cc(C)[nH]c(=O)n2)cc1	4µM*	/	?	13µM*	3.2µM*	/
CN(C)c1ccc(N=Nc2ccccc2C(=O)OCC(=O)N2CCCC2)cc1	0%	1%	9%	2.1µM*	15%	?
COC(=O)c1ccc(N=NN2CCCCC2)cc1	2.2µM*	1%	8.2µM*	8.5µM*	2.8µM*	14µM*
CCOC(=O)N1CCC(NC(=O)c2cnn(-c3ccc(C)cc3)c2C2CCN(C(=O)OC(C)(C)C)CC2)CC1	/	/	/	5%	/	/
Cc1ccc(-n2nc(CO)c(C(=O)NC(C)CCCc3ccccc3)n2)cc1 (stereo unspecified)	/	/	/	-6%	/	-18%
O=C(N/N=C\c1ccc(F)cc1)c1ccc(Cn2cc(Br)c([N+](=O)[O-])n2)o1	-3%	-5%	3%	21µM*	4%	-14%
CCN(CC)c1ccc(/C=N/Nc2nn[nH]n2)cc1	2%	/	6%	17µM*	2%	/
Cc1ccc(-n2ncc3c(NC4CCCC4)ncnc32)cc1	/	/	/	0.38µM*	/	/
Cc1cc(C(=O)N/N=C/c2cccc(OC(=O)c3ccco3)c2)n[nH]1	8%	0%	8%	17µM*	2%	?
COc1ccc(NC(=O)CCc2c(C)nc3c(-c4ccc(F)cc4)c(C)nn3c2C)c(OC)c1	/	/	/	-2%	/	-13%
COc1ccc(CC(=O)N2CC(=O)Nc3ccc(F)cc3C2c2ccccc2)cc1 (stereo unspecified)	/	/	/	-1%	/	3%
C=CCNC(=O)C1CCN(c2nc(C)cc(-c3ccccc3)n2)CC1	3.5µM*	1%	?	19µM*	3.5µM*	8.9µM*
O=C(O)c1cc(NN=C2CCN(Cc3ccccc3)CC2)ccc1Cl	2.8µM*	/	?	?	4µM*	/
O=C(O)c1ccc(COc2ccc(CO)cc2Cl)cc1	4.5µM*	2%	9.2µM*	5.4µM*	?	?
CC(C)c1ccc(-c2noc(SCC(=O)N3CCN(c4ccccc4F)CC3)n2)cc1	/	/	/	2.4µM*	/	/
NC(=O)c1c(NC(=O)c2ccco2)sc2c1CCC2	2µM*	-11%	11µM*	9.5µM*	3.5µM*	13µM*
CCOC(=O)Nc1ccc2c(c1)N(C(=O)N1CCN(C)CC1)c1ccccc1CC2	-6%	-16%	16%	?	-1%	/
COc1ccc(CCNc2nc3cc(OC)c(OC)cc3c3nc(-c4cccnc4)nn23)cc1OC	/	/	/	-1%	/	2%

High-throughput results: PubChem, National Center for Advancing Translational Sciences (NCATS)
